High-throughput results as filed in PubChem BioAssay.
Vaccinia Venus: vaccinia inhibition (Venus reporter). Vaccinia virus Venus reporter expression, fluorescence. Potency, µM (titrated, usually from 36.5 µM), inactives show at the top dose activity change, negative = inhibition, most hits filed as inhibitors. 0.46% of 330,000 active; calls by dose curve; tested in A549 cells; also: potency is read from the fitted curve at half-maximal effect; % is scaled to controls: 0 for no effect and ±100 for the full control effect; nearly all actives have a fitted effect of over 30% in size
MARV entry inh: blocks Marburg virus binding to or entry into cells; AID 540276; Potency, µM (highest dose often 37.8 µM), inactives show at the top dose activity change, negative = inhibition, actives largely listed as inhibitors; 1.8% of 300,000 active; Marburg virus pseudotyped entry inhibition, cell reporter; calls by dose curve; tested in HEK293 cells; also: potency is read from the fitted curve at half-maximal effect; % is scaled to controls: 0 for no effect and ±100 for the full control effect
LASV entry inh: Lassa virus entry inhibition; Potency, µM (top dose mostly 37.9 µM), without a hit: at the top dose activity change, negative = inhibition, hits mostly inhibitors; 1.2% of 300,000 active; AID 540256; Lassa virus pseudotype entry inhibition, cell reporter; calls by dose curve; tested in HEK293 cells; also: potency is read from the fitted curve at half-maximal effect; % is scaled to controls: 0 for no effect and ±100 for the full control effect; nearly all actives have a fitted effect of over 50% in size
Vaccinia mCherry: inhibitors of vaccinia virus infection (mCherry reporter signal); Vaccinia virus mCherry reporter infection, fluorescence; Potency, µM (doses to about 36.5 µM), for inactives: at the highest dose activity change, negative = inhibition, usual class: inhibitors; 0.63% of 310,000 active; AID 720579; calls by dose curve; tested in A549 cells; also: potency is read from the fitted curve at half-maximal effect; % is scaled to controls: 0 for no effect and ±100 for the full control effect; nearly all actives have a fitted effect of over 35% in size
Cycloheximide cs: affects cycloheximide protein synthesis inhibition readout, counter-screen; cell reporter, cycloheximide protein synthesis inhibition counterscreen; max response, %; 12% of 300,000 active; AID 2314; in the data active = max response mostly above about 13%, no sharp cut-off; inactive = mostly below about 14%; also: read at 38.3 µM for the half of the compounds with a filed dose; 0% is about no effect
Shiga inhibitor: inhibitors of Shiga toxin in Vero cells; Vero cells, Shiga toxin protein synthesis inhibition reporter; inhibition, % at 38.7 µM; 9.2% of 290,000 active; in the data active = inhibition mostly above about 28%, no sharp cut-off; inactive = mostly below about 43%; also: 0% is about no effect
An asterisk follows results filed as active; i = inactive; ? = inconclusive; . = no result given; [ ] = dose if it differs, or a comment. Only a selection was taken, and hits are over-represented in it overall.

SMILES	Vaccinia Venus	MARV entry inh	LASV entry inh	Vaccinia mCherry	Cycloheximide cs	Shiga inhibitor
Cc1c(C(=O)NC(=S)NCc2cccnc2)cccc1[N+](=O)[O-]	-13%	2%	-15%	-26%	-2	-2
CC(=O)Nc1cccc(/C(C)=N/Nc2nc3ccccc3s2)c1	?	?	?	?	39*	113*
NC(=O)C1CCN(c2ncnc3c(-c4ccccc4)nsc23)CC1	.	-3%	-2%	.	50*	51*
Cc1nc(-c2ccc(F)cc2)sc1CCNC(=O)c1ccccc1C(F)(F)F	-1%	.	4%[46.1 µM]	-9%	.	.
COc1ccc(/C(C)=N\Nc2nc(-c3ccccc3)cc(=O)[nH]2)cc1	-6%	?	?	-9%	8	-1
Cc1ccc(C(=O)CCC(=O)NCc2ccc(Cl)cc2)cc1	-7%	?	12%	i	.	.
Cc1cc(C)c(C(CC(=O)c2cccs2)C(C#N)C#N)c(C)c1 (centres undefined)	-20%	?	-17%	?	61*	84*
Cc1cc(C(=O)Nc2sc3c(c2C#N)CCCCC3)cs1	-8%	?	-26%	-3%	29*	60*
O=C(Nc1nc2c(F)c(F)c(F)cc2s1)c1ccco1	-3%	?	-21%[46.1 µM]	-7%	29*	103*
O=C(CSc1nnc2[nH]c(=O)cc(-c3ccccc3)n12)Nc1ccc(F)cc1F	-10%	.	-7%[46.1 µM]	i	.	.
O=C(CC1SCCNC1=O)Nc1cccc(C(F)(F)F)c1 (centres undefined)	.	1%	21%	.	8	27
C=CCc1cc(Cl)ccc1OCCCNC(C)CC (centres undefined)	-23%	2.9µM*	?	-5%	-6	-12
O=C(NC1CCCCCCC1)c1ccccc1-c1ccccc1	-3%	-25%	-27%	-12%	-6	-14
O=C(N/N=C\c1ccncc1)c1ccc(Br)s1	-15%	?	0%[46.1 µM]	i	13*	8
Oc1c(Cl)cc(Cl)cc1CNc1ccc(Br)cn1	-11%	-56%	?	-14%	32*	73*
CCCCn1cc(S(=O)(=O)c2cc(C)ccc2C)c(=O)c2cc(F)c(F)cc21	-12%	0%[46.1 µM]	18%[46.1 µM]	-19%	.	.
O=C(Nc1ccc(-c2csc(Nc3ccc(Cl)cc3)n2)cc1)c1cc([N+](=O)[O-])cc(C(F)(F)F)c1	?	.	.	i	-5	3
COc1cccc(/C=N/NC(=O)CNC(=O)c2cccnc2)c1O	-24%	?	-24%[46.1 µM]	?	-6	-11
Cc1ccccc1OCCCSc1nc2ccccc2[nH]1	-20%	?	?	-26%	19*	27*
OCCCn1c(-c2ccccc2)csc1=Nc1ccccc1	-19%	?	-17%	-18%	32	73*
O=C(COc1ccccc1)Nc1ccc2nc(SCC(=O)N3CCc4ccccc43)sc2c1	-15%	-2%[46.1 µM]	4%[46.1 µM]	-19%	.	.
Cc1ccccc1-c1nnc(CS(=O)(=O)c2ccccc2)o1	-2%	?	-30%	-2%	43*	61*
CC(NC(=O)c1ccco1)c1nnc2n1CCN(Cc1cccc(Cl)c1)CC2 (centres undefined)	10%	.	.	-1%	.	.
Cc1ccc(-c2nnc(Cc3ccc([N+](=O)[O-])cc3)o2)cc1	.	.	.	.	56*	69*
O=C(O)C1CCN(C(=O)CSc2nc3ccccc3c(=O)n2Cc2ccccc2)CC1	-3%	9%[46.1 µM]	15%[46.1 µM]	-12%	-6	23
SMILES	Vaccinia Venus	MARV entry inh	LASV entry inh	Vaccinia mCherry	Cycloheximide cs	Shiga inhibitor
O=C(NCCOc1ccccc1Cl)C(=O)c1c[nH]c2ccccc12	-1%	18%	17%	-2%	12	34
Nc1ccccc1Oc1ccccc1	.	.	.	.	-1	-5
CCc1ccc(NC(=O)Cn2c(=O)n(CCCCC(=O)NCCc3ccc(Cl)cc3)c(=O)c3ccccc32)cc1	-22%	-3%[46.1 µM]	-1%[46.1 µM]	?	.	.
CCOC(=O)Cn1nnc(-c2cccc(OC)c2)n1	-3%	9%	6%	-16%	43*	109*
COCCN1Cc2cccc(C(=O)Nc3cccc(-c4nc5ccccc5[nH]4)c3)c2C1=O	?	?	?	?	48*	105
Cc1ccc(Cc2nc3ccccc3nc2SCC(=O)Nc2ccc3c(c2)OCO3)cc1	-23%	.	26%[46.1 µM]	-27%	.	.
O=Cc1ccc(-c2ccc(C(=O)O)cc2)o1	.	.	.	.	35*	88*
O=C(NN=Cc1ccc(N(CCCl)CCCl)cc1)C(=O)c1c[nH]c2ccccc12	-13%	4.5µM*	6.3µM*	-22%	.	.
N/C(=N\OC(=O)c1ccccc1Br)c1cccc([N+](=O)[O-])c1	.	.	.	.	52*	118*
Cc1ccc(CNC(=O)Cn2c(=O)n(-c3ccc(Cl)cc3)c(=O)c3c(C)c(C)sc32)cc1	1%	14%[46.1 µM]	15%[46.1 µM]	-8%	.	.
CCc1nnc(N/N=C/c2ccc(O)c(OC)c2)n1N	.	.	.	.	-2	.
Cc1csc(NC(=O)c2ccoc2C)n1	.	?	?	.	49*	64*
COc1ccc(N2CSC(=S)N(c3ccc(OC)cc3)C2)cc1	-10%	.	.	-7%	.	.
O=C1CCC(/C=C/c2ccccc2)=NN1Cc1ccccc1	-8%	-7%[46.1 µM]	-13%	-1%	12	17
COc1ccccc1NC(=O)n1ncc2c(C)cccc21	-13%	?	-26%[46.1 µM]	-6%	.	.
Cn1c(=O)c(=O)n(C)c2cc(S(=O)(=O)N3CCCC3C(=O)Nc3cccc(F)c3)ccc21 (centres undefined)	-4%	?	1%[46.1 µM]	-13%	.	.
Cc1ccc(NC(=O)CCC(=O)c2cccs2)cc1	.	7%	8%	.	16*	52
CCN(C(=O)CSc1nc2cc(C(=O)O)ccc2c(=O)n1-c1ccccc1F)C1CCS(=O)(=O)C1 (centres undefined)	0%	?	12%	-18%	.	.
C=CCOc1ccc(/C(O)=C2\C(=O)C(=O)N(CCCN3CCOCC3)[C@H]2c2ccc(OC)cc2)cc1	.	15%	.	.	.	.
O=C(O)c1ccc(Nc2ccc(Cl)c(Cl)c2)c([N+](=O)[O-])c1	.	.	.	.	-1	0
COc1ccc(C2CC(c3ccc(C)o3)=NN2C(C)=O)cc1 (centres undefined)	-16%	?	5%	-20%	21*	97*
Cc1ccc(C(=O)Nc2ccncc2)c(C)c1	-23%	-9%	-25%	-11%	8.9*	18
COC1=C(OC)CC2=C(CCN=C2/C(=N\O)C2CCC(OC)C(OC)C2)C1 (centres undefined)	.	-4%[46.1 µM]	.	.	.	.
O=C(O)c1ccc2ncsc2c1	-9%	26%[46.1 µM]	25%	-5%	27*	68*
CCN(CC)C(C)C(=O)Nc1c2c(cc3c1CCC3)CCC2 (centres undefined)	-4%	15µM*	-13%	i	-6	-5
Cc1ccc(N2C(=O)N(CC(=O)Nc3ccccc3C(F)(F)F)C(=O)C2C)cc1 (centres undefined)	-16%	8%	-18%	-1%	.	.
O=C(CC(=O)N/N=C\c1ccccc1[N+](=O)[O-])NCCc1ccccc1	.	.	.	.	-1	-6
CC(C)(C)C(=O)[C@@H]1[C@@H]2C(=O)N(c3ccc4c(c3)OCCO4)C(=O)[C@@H]2C2c3ccccc3C=CN21 (some centres undefined)	2%	-3%	-13%	.	16*	21
CCN(CC)C(=S)NC(=O)c1ccc(Cl)cc1Cl	-4%	?	24%	-14%	-3	22
